Most compounds without a hit are left out; they make up all but 12% or so of the library.
JMJD2A Tudor: JMJD2A Tudor domain (human) inhibition | AlphaScreen JMJD2A-Tudor / H3K4me3 peptide binding | Potency, µM (titrated, usually from 114 µM), for inactives: at the top dose activity change, negative = inhibition, hits mostly inhibitors | actives 4.4% (n = 390,000) | AID 504339; further: on the % scale 0 is the no-effect control and ±100 the full control effect; nearly all actives have a fitted effect of over 50% in size
BAZ2B block: blocks human BAZ2B; Q9UIF8; AlphaScreen BAZ2B-H3K14Ac peptide displacement; Potency, µM (series often up to 114 µM), for the others: top-dose activity change, negative = inhibition, usual class: inhibitors; actives 4.4% (n = 360,000); AID 504333; further: on the % scale 0 is the no-effect control and ±100 the full control effect; nearly all actives have a fitted effect of over 60% in size
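Complex of BAZ2B and biotin-H3K14Ac (50 nM apiece) forms over 30 min at RT, then faces library compounds up to 110 uM for another 30 min; AlphaScreen beads added, 20 min dark incubation, luminescence read.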
HP1b binding inh: HP1-beta chromodomain-methylated histone interaction inhibition. P83916. AlphaScreen HP1-beta / biotin-H3K9me3 peptide binding. Potency, µM (series often up to 114 µM), without a hit: at the highest dose activity change, negative = inhibition, hits mostly inhibitors. actives 0.56% (n = 390,000). AID 540317; further: nearly all actives have a fitted effect of over 70% in size
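HP1-beta protein (50 nM final) preincubated 30 min at room temperature with biotinylated H3(1-18)K9me3 peptide (50 nM) in PBS pH 7.4, 0.01% Tween-20, then compound added for 30 min. AlphaScreen streptavidin donor/nickel chelate acceptor beads (10 ug/mL final), 30 min dark, luminescence read.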
L3MBTL1 block: blocks human L3MBTL1; AlphaScreen L3MBTL1–H3K9me1 peptide binding; Potency, µM (top dose mostly 57.1 µM), for inactives: at the top dose activity, negative = inhibition, most hits filed as inhibitors; actives 0.66% (n = 230,000); Q9Y468; further: on the % scale 0 is the no-effect control and ±100 the full control effect; nearly all actives have a fitted effect of over 60% in size
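Displacement of a biotinylated histone H3(1-15) peptide monomethylated at Lys9 (75 nM) from L3MBTL1 (50 nM) was measured by AlphaScreen after a 30 min room-temperature compound incubation; cefsulodin titration served as intraplate control.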
Sfp inh: inhibitors of Bacillus subtilis Sfp phosphopantetheinyl transferase; Biochemical Sfp PPTase activity, qHTS; actives 3.5% (n = 310,000); Q9F4F7; Potency, µM, without a hit: largest response in the series, negative = inhibition, hits mostly inhibitors;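 further: the enzyme is Sfp with the accession as filed and its product quenches rhodamine fluorescence; 0% = enzyme reaction without inhibitor and -100% = no enzyme wells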
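Compounds were incubated with enzyme (final 15 nM) for 15 min at room temperature before substrate addition started the reaction. Fluorescence at 525 nm excitation, 598 nm emission was recorded immediately and after 30 minutes.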
G9a block: blocks human histone lysine methyltransferase G9a; G9a H3K9 monomethylation, AlphaScreen, 2 h; actives 8.8% (n = 350,000); Potency, µM (highest dose often 102 µM), without a hit: top-dose activity, negative = inhibition, most hits filed as inhibitors; Q96KQ7; further: on the % scale 0 is the no-effect control and ±100 the full control effect; nearly all actives have a fitted effect of over 75% in size
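Chemiluminescent proximity detection of H3K9 monomethylation, read after 10 min bead incubation in the dark. Reaction: 20 nM G9a, 500 nM biotin-H3K9 peptide, 20 uM SAM cofactor, 2 h, room temperature, following 15 min enzyme-compound preincubation.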
The depositor's hits bear a star; ? = inconclusive; . = no result given; [ ] = another dose, or the depositor's remark. The call rests on the fitted dose curve; in most records, active means well fitted curve in the direction sought with a large enough effect; inconclusive means small, poorly fitted or top-dose-only effect, or another doubt; inactive means no such curve, though single readings can be large; an effect the other way counts as inactive or inconclusive. Potency means the concentration at half of the fitted maximal effect.

SMILES	JMJD2A Tudor	BAZ2B block	HP1b binding inh	L3MBTL1 block	Sfp inh	G9a block
O=S(=O)(Nc1ccc(-c2ccc(N3CCCC3)nn2)cc1)c1ccccc1Cl	-19%	0%	-1%[57 µM]	.	.	4%[59 µM]
O=c1c2ccccc2n(CC(O)CN2CCOCC2)c2ccccc12 (stereo not drawn)	8%	1%	18%	.	5%	-10%[2.33 µM]
O=C(O)/C=C/C(=O)Nc1ccc(Cc2ccc(NC(=O)/C=C/C(=O)O)cc2)cc1	-10%	-29%	20%	.	-9%	45µM*
Cc1cc(C)n(CC(O)COc2ccccc2)n1 (stereo not drawn)	-14%	4%	15%	0%	23%	9%[12.7 µM]
Cc1ccccc1CN1CCC(CNc2ncnc3onc(-c4ccc(Cl)cc4)c23)CC1	-11%	3%[57.1 µM]	34%	.	.	-22%[59 µM]
CC(=O)Nc1cccc(C(=O)NC(C)c2ccc(-n3ccnc3)cc2)c1 (stereo not drawn)	-14%	?	11%	.	7%	45µM*
COc1ccc(C=C2C=C(C(C)(C)C)C(=O)C(C(C)(C)C)=C2)cc1OC	32µM*	25µM*	?	-5%	-22%	.
C#CCOCCOCCOCCNc1nc(N2CCN(C(=O)[C@H](Cc3cc4ccccc4[nH]3)n3cc([C@@H](N)C(C)CC)nn3)CC2)nc(N2CCN(C(=O)[C@H](Cc3cc4ccccc4[nH]3)n3cc([C@@H](N)Cc4ccc(O)cc4)nn3)CC2)n1 (stereo partly drawn)	.	11µM*	.	?	50µM*	-7%[12.7 µM]
Nc1nnc(CC(=O)N/N=C/c2cccc([N+](=O)[O-])c2)s1	-12%	-32%	27%	1%	50µM*	38%[12.7 µM]
O=C(c1ccncc1)N1CCC2(CCCN(c3ncccn3)C2)CC1	.	.	.	.	-5%	8%[12.7 µM]
COc1ccc(CCN(C)Cc2cccc3ccccc23)cc1OC	-12%	-4%	36%	2%[2.29 µM]	20%	16%[0.501 µM]
O=C(O)c1ccccc1C(=O)Nc1ccc(-n2ccc(C(F)(F)F)n2)cc1	-1%	-5%	30%	8%	20%	79µM*
C=CCn1c(SCC(=O)Nc2nnc(C)s2)nnc1-c1cccnc1	56µM*	-35%	9%	.	-9%	-43%
Nc1nc(CSCc2ccccc2)nc(N2CCOCC2)n1	?	?	19%	-12%	28µM*	-20%[59 µM]
CS(=O)(=O)N1CCC(C(=O)NCc2ccc3c(c2)OCO3)CC1	-19%	0%	51%	5%	14%	.
OC1CC(c2ccco2)NC2(CCCCC2)C1 (stereo not drawn)	7.9µM*	?	-55%	-4%	-23%	8.9µM*
Cc1ccc(F)cc1NC(=O)C1C2CCC(O2)C1C(=O)O (stereo not drawn)	-24%	25%	19%	.	7%	79µM*
COc1cccc(C2C=C(c3ccc(Br)s3)Nc3ncnn32)c1OC (stereo not drawn)	-24%	?	26%	-12%	?	28µM*
COCCNC(=O)[C@H]1C[C@@H]1[C@H](NP(=O)(c1ccccc1)c1ccccc1)c1ccccc1	-11%	0%	38%	-14%	-13%	56µM*
CCNc1nc2c(c(=O)n(C)c(=O)n2C)n1Cc1ccc(F)cc1	-35%	-15%	56%	.	.	-23%[59 µM]
COc1ccc(Br)cc1/C=N/NC(=O)C[n+]1ccccc1	-9%	-15%	34%	.	5%	-13%
NNC(=S)NCc1cccnc1	?	0%	10%	6%	63µM*	1.4µM*
CCOC(=O)c1c(N2C(=O)C3C4C=CC(O4)C3C2=O)sc2c1CCCC2 (stereo not drawn)	56µM*	-2%	?	.	8.9µM*	1.8µM*
Cc1oc(C(=O)O)cc1COc1ccc2c3c(c(=O)oc2c1C)CCC3	2%	13µM*	17%	.	3%	50µM*
COc1ccc(C2/C=C\CN(C(=O)c3ccc(C)cc3)C(C)C(=O)N2Cc2ccc(F)cc2)cc1 (stereo not drawn)	-28%	.	1%	.	-1%	.
SMILES	JMJD2A Tudor	BAZ2B block	HP1b binding inh	L3MBTL1 block	Sfp inh	G9a block
CCC(c1nnnn1Cc1cccs1)N1CCN(C(=O)c2ccco2)CC1 (stereo not drawn)	-1%	-12%	46%	4%	14%	2%[12.7 µM]
CCN(c1ccccc1)S(=O)(=O)c1ccc(OC)c(NC(=O)CNCCc2ccccc2)c1	0.89µM*	32µM*	50µM*	-3%	16%	?
CCOC(=O)C1=NOC2C3CC(C12)C1C(=O)N(CCc2ccc(OC)c(OC)c2)C(=O)C31 (stereo not drawn)	35µM*	?	?	.	9%	.
FC(F)(F)c1cccc(Nc2c3c(nc4ccc(Cl)cc24)CCC3)c1	-1%	.	46%	.	.	10%[59 µM]
O=C(Nc1ccc(O)c2c(=O)cc(-c3ccccc3Cl)oc12)c1cccs1	-29%	-17%	-2%	.	-23%	13%[59 µM]
CN(CCc1ccccc1)C1CCCN(S(=O)(=O)N(C)C)C1 (stereo not drawn)	-17%	6%	25%	4%	9%	.
Cc1onc(-c2ccccc2)c1C(=O)N1CCCC1	-17%	50µM*	32%	.	14%	55%
Cc1ccc(C)c(NC(=O)C2C3C=CC(O3)C2C(=O)O)c1 (stereo not drawn)	-22%	-12%	35%	2%	-4%	45µM*
CCOc1ccc(NC(=S)N2c3ccccc3CC2C)cc1 (stereo not drawn)	-28%	-29%	-4%	?	?	-42%
Cc1cc2nc(-c3ccc(=O)[nH]c3)n(C)c2cc1C	2%	-9%	17%	.	11%	2%
N/C(=N\N=C\c1ccc(O)c(O)c1)c1nonc1N	-25%	45µM*	35%	-17%	19%	20%[59 µM]
COc1ccccc1NC(=O)CCn1cnc2ccccc2c1=O	5µM*	?	?	-4%	.	9%[12.7 µM]
CNc1ccc(/C=C(\CCC(=O)O)c2nc3ccccc3s2)cc1[N+](=O)[O-]	-17%	45µM*	29%	-12%	7%	?
Cc1cccc(-c2cc(C(=O)NCCCn3ccnc3)c3ccccc3n2)c1	.	?	.	-7%	-5%	-2%[59 µM]
Cc1n[nH]c(=O)c2c(NC(=O)COC(=O)c3cc(F)cc(F)c3)oc(C)c12	-19%	1%	46%	1%	.	45µM*
CC1CCC(Nc2nc3c(-c4cccc(C(F)(F)F)c4)nnn3c3ccccc23)CC1 (stereo not drawn)	21%	45%	164%	.	.	74%[59 µM]
O=C(OCCCN1CCOCC1)c1ccc(O)c(O)c1	32µM*	-29%	22%	-1%	?	13µM*
COCCCNCCOCCOc1ccc(Cl)cc1C(C)(C)C	20µM*	?	-34%	1%	-21%	8.9µM*
CCN(CC)c1ccc(/C=C/c2cccc[n+]2C)c(OC)c1	18µM*	50µM*	-18%	-13%	-1%	35µM*
Cc1cc(C)cc(C(=O)n2cnnc2N)c1	-12%	10%	49%	3%[11.4 µM]	18%	?
